{"source": "PubChem BioAssay AID777", "about": "(Sanford-Burnham Center for Chemical Genomics, 2007)", "note": "Screen size: about 96,000 compounds; about 19,000 (20%) were called active.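 Rule for the calls: active = blocking of liver enzyme CYP2C9 beyond about 50% at 5 µM (limit read from the data); inactive = the rest.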 The list is a sample of the results.", "data": [{"target": "Cytochrome P450 2C9 (Homo sapiens) (UniProt P11712)", "sequence (P11712 whole entry, looked up)": "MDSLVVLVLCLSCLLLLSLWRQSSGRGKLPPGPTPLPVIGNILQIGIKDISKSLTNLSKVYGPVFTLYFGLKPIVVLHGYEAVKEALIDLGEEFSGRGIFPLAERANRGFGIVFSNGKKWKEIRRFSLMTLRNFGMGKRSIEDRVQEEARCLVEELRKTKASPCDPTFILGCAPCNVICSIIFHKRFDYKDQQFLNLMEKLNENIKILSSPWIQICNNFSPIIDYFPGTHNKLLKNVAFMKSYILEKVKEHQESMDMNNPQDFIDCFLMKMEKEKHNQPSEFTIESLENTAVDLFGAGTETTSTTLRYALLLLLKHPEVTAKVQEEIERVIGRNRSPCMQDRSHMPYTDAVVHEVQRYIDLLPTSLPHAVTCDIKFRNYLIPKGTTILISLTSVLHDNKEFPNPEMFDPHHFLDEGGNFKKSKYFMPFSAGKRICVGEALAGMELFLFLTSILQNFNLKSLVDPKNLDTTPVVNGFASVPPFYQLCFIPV", "experiment": "blockers of cytochrome P450 2C9 activity – biochemical, luminescence, ADME assay, primary screen (AID 777)", "conditions": "CYP2C9 Supersomes, luciferin-H conversion, at 5 µM, active compounds read high", "values": [{"smiles": "O=C(Cn1nnc(-c2ccc3c(c2)OCO3)n1)NCc1ccco1", "inhibition": "16.6% (inactive)"}, {"smiles": "CC(C)OCCCNc1nc2c(c(=O)n(Cc3ccccc3F)c(=O)n2C)n1C", "inhibition": "22.3% (inactive)"}, {"smiles": "O=C(CSC1=NCCS1)Nc1nc(-c2ccccc2)cs1", "inhibition": "60.8% (active)"}, {"smiles": "CN(C)/C(CN1CCCCC1)=C1\\N=C(c2ccccc2)OC1=O", "inhibition": "20.2% (inactive)"}, {"smiles": "Cn1cc(CCC(=O)NCc2ccc3c(c2)OCO3)c2ccccc21", "inhibition": "-124% (inactive)"}, {"smiles": "C=C(C)Cn1c(C)cc(C)c(S(=O)(=O)c2ccccc2C)c1=O", "inhibition": "36.5% (inactive)"}, {"smiles": "COc1ccccc1N1CC(C(=O)Nc2ccc(S(=O)(=O)N3CCOCC3)cc2)CC1=O", "note": "(centres undefined)", "inhibition": "8.1% (inactive)"}, {"smiles": "CC1CCCC(C)N1C(=O)CN1CCN(c2nc(-c3ccc(F)cc3)cs2)CC1", "note": "(centres undefined)", "inhibition": "1.8% (inactive)"}, {"smiles": "CCOC(=O)CSc1nnc(CNC(=O)Cc2ccccc2)n1-c1ccccc1OC", "inhibition": "8.6% (inactive)"}, {"smiles": "Cc1cccc(N(CC(=O)Nc2ccc(-c3nc4ccc(C)cc4s3)cc2)S(C)(=O)=O)c1", "inhibition": "6.7% (inactive)"}, {"smiles": "O=C(N/N=C/c1ccc(O)c(O)c1)C1c2ccccc2Oc2ccccc21", "inhibition": "55.2% (active)"}, {"smiles": "CCC(C)n1[nH]c(=O)c2c(C)cc(C)nc21", "note": "(centres undefined)", "inhibition": "10.8% (inactive)"}, {"smiles": "CC1CCCCC1NC(=O)C1CCCN1S(=O)(=O)c1cccc2nsnc12", "note": "(centres undefined)", "inhibition": "21.2% (inactive)"}, {"smiles": "O=C(CN1CCN(C2CCCCC2)CC1)Nc1ccccc1N1CCCCC1", "inhibition": "-1.6% (inactive)"}, {"smiles": "O=C(CCSCCc1ccccn1)Nc1nccs1", "inhibition": "81% (active)"}, {"smiles": "O=C(CCN1C(=O)c2ccccc2C1=O)NCCN1CCOCC1", "inhibition": "-18.8% (inactive)"}, {"smiles": "ONC(=Nc1ccccc1)c1ccccc1Cl", "inhibition": "2.1% (inactive)"}, {"smiles": "Cc1cccc(C)c1NC1=NC(=S)N(c2ccc(N(C)C)cc2)C1(C)C", "inhibition": "-27.7% (inactive)"}, {"smiles": "Cc1occc1C(=O)N1CCCc2ccccc21", "inhibition": "-1.8% (inactive)"}, {"smiles": "O=C(Nc1nccs1)c1cc(S(=O)(=O)N2CCOCC2)c(Cl)cc1Cl", "inhibition": "15.1% (inactive)"}, {"smiles": "CC1(C)NC(=O)N(CCOc2cccc(Oc3ccccc3)c2)C1=O", "inhibition": "62.5% (active)"}, {"smiles": "CCc1nnc(NS(=O)(=O)c2ccc(N=Cc3c(C)[nH]n(-c4ccc(C)cc4)c3=O)cc2)s1", "inhibition": "17% (inactive)"}, {"smiles": "Cc1cc(C(=O)OCC(=O)c2c(N)n(C)c(=O)n(C)c2=O)c(C)o1", "inhibition": "15.9% (inactive)"}, {"smiles": "CNC(=O)c1nnc(Cc2ccc(Cl)cc2)o1", "inhibition": "5% (inactive)"}, {"smiles": "O=C(NCc1ccco1)c1cc(-c2cccnc2)nc2ccc(Cl)cc12", "inhibition": "17.9% (inactive)"}, {"smiles": "Cc1cccc(Cn2c(N3CCN(c4ccccc4)CC3)nc3c2c(=O)n(C)c(=O)n3C)c1", "inhibition": "66.1% (active)"}, {"smiles": "COC(=O)c1ccc(C2NC(=O)NC(C)=C2C(=O)N(C)C)cc1", "note": "(centres undefined)", "inhibition": "-16.8% (inactive)"}, {"smiles": "CC(C)C(c1nnnn1CCc1ccccc1)N1CCN(C(=O)c2ccco2)CC1", "note": "(centres undefined)", "inhibition": "27.7% (inactive)"}, {"smiles": "O=c1c(-c2ccc3c(c2)OCCO3)c(C(F)(F)F)oc2cc(O)cc(O)c12", "inhibition": "87.3% (active)"}, {"smiles": "CC1CCCN(Cc2nc3c(c(=O)n(C)c(=O)n3C)n2CC(=O)c2ccccc2)C1", "note": "(centres undefined)", "inhibition": "11.2% (inactive)"}, {"smiles": "CCc1cc2c(=O)c(-c3ccon3)c(N)oc2cc1OC", "inhibition": "0.5% (inactive)"}, {"smiles": "CCCC(NC(=O)c1ccccc1)c1nc2ccccc2n1Cc1ccc(C(=O)OC)o1", "note": "(centres undefined)", "inhibition": "14.1% (inactive)"}, {"smiles": "O=C(NC1CCc2ccccc21)C12CN(Cc3ccccc3)CC1C(c1cccc([N+](=O)[O-])c1)=NO2", "note": "(centres undefined)", "inhibition": "42.7% (inactive)"}, {"smiles": "O=C(CSCc1ccc([N+](=O)[O-])cc1)NCCSCc1ccccc1", "inhibition": "44.2% (inactive)"}, {"smiles": "Cc1ccc(S(=O)(=O)NCC(C)NS(C)(=O)=O)cc1", "note": "(centres undefined)", "inhibition": "60.2% (active)"}, {"smiles": "CCOC(=O)CNC(=O)c1nn(-c2cccc(OC)c2)c(=O)c2ccccc12", "inhibition": "29.6% (inactive)"}, {"smiles": "c1nnc2c3c4c(sc3ncn12)CCC4", "inhibition": "8.2% (inactive)"}, {"smiles": "CC(=O)Oc1ccc(C)cc1N1C(=O)c2ccc(C(=O)O)cc2C1=O", "inhibition": "-17.9% (inactive)"}, {"smiles": "Cc1cccc(N(CC(O)CN(C)C)S(=O)(=O)c2ccccc2)c1", "note": "(centres undefined)", "inhibition": "7.4% (inactive)"}, {"smiles": "CN(CCCC(=O)Nc1nccs1)S(=O)(=O)c1ccc(Cl)cc1", "inhibition": "38.4% (inactive)"}, {"smiles": "COc1cccc(/C=N/NC(=O)c2cccc([N+](=O)[O-])c2)c1OS(=O)(=O)c1ccc(C)cc1", "inhibition": "1.8% (inactive)"}, {"smiles": "O=C(Nc1sc2c(c1-c1nc3ccccc3[nH]1)CCCC2)C1CC1", "inhibition": "40.5% (inactive)"}, {"smiles": "Nc1nc(Br)c2ccccc2c1-c1ccc(F)cc1", "inhibition": "2.2% (inactive)"}, {"smiles": "O=C(CSC1=Nc2ccccc2C2=NC(c3ccccc3)C(=O)N12)NCC1CCCO1", "note": "(centres undefined)", "inhibition": "39.3% (inactive)"}, {"smiles": "O=C(Nc1cccc(OCC(=O)N2CCOCC2)c1)C1CCCCC1", "inhibition": "-6.8% (inactive)"}, {"smiles": "CCOCCOC(=O)C1=C(C)N(C)C(=O)NC1c1ccccc1F", "note": "(centres undefined)", "inhibition": "-10.9% (inactive)"}, {"smiles": "CSc1nc(-c2ccco2)nn1C(=O)CCc1ccccc1", "inhibition": "-12.3% (inactive)"}, {"smiles": "Cc1nn(C)cc1/C=N/NC(=O)c1sc2ccccc2c1Cl", "inhibition": "23.6% (inactive)"}, {"smiles": "Cc1ccc(-c2nn(-c3ccccc3)cc2CN(Cc2ccccc2)C(=O)CCC(=O)O)o1", "inhibition": "65.1% (active)"}]}]}
